This is a sample that favours compounds with a hit; in the whole collection about 11% have one here.
USP28 inh: inhibitors of human USP28 deubiquitinase; purified USP28, Ub-rhodamine cleavage fluorescence, 30 min; inhibition, % at 25 µM; 47,000 tested, 3% active; AID 1645857
Target sequence (Q96RU2 whole entry, looked up): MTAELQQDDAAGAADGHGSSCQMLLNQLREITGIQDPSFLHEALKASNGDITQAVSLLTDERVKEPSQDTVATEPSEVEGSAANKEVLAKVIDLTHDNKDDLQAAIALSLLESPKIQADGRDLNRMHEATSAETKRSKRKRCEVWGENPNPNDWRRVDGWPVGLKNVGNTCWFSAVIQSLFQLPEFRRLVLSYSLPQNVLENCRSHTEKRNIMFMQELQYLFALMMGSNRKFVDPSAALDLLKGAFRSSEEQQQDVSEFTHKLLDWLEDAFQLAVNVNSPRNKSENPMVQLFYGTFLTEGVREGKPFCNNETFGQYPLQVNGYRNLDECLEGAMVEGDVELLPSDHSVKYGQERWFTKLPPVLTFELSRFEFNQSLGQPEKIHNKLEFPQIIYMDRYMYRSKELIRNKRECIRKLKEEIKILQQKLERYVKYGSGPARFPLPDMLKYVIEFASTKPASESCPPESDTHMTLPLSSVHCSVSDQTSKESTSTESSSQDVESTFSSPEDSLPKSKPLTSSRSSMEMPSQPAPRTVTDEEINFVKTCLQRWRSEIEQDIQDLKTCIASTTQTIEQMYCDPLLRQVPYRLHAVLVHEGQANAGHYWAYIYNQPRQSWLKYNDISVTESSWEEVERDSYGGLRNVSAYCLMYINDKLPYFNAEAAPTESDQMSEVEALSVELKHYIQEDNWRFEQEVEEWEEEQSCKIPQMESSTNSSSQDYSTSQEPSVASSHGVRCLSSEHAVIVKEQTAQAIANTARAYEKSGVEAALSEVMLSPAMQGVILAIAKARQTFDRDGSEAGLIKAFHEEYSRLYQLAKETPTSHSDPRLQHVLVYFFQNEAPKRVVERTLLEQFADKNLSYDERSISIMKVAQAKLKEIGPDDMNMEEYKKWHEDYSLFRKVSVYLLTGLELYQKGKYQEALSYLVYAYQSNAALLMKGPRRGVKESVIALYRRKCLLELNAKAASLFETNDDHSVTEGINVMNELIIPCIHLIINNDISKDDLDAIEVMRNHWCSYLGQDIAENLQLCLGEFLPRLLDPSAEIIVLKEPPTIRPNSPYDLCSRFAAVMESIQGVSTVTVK
USP30 inh: inhibitors of human USP30 deubiquitinase; Q70CQ3; purified USP30, Ub-rhodamine cleavage fluorescence; inhibition, % at 25 µM; 47,000 tested, 5.3% active
USP17 block: inhibitors of human USP17 deubiquitinase; A8MUK1; purified USP17, Ub-rhodamine cleavage fluorescence, 3 h; inhibition, % at 50 µM; 47,000 tested, 6.5% active; AID 1645855
* hit, by the source's call; i = inactive; . = no result shown. Cut-off read from the data, not from the text of the source: active = inhibition above about 30%; inactive = the rest.

SMILES	USP28 inh	USP30 inh	USP17 block
CC(C)CN1CC2(CCN(c3ncccn3)CC2)COc2ccccc2S1(=O)=O	-1	-50	-24
COc1cc(C(=O)NCCc2nc3ccccc3n2Cc2ccccc2F)cc(OC)c1OC	7	9	0
O=C(Nc1cc2c3c(c1)CC(=O)N3CCC2)c1ccc([N+](=O)[O-])cc1	7	8	17
CCOc1ccccc1NCc1nc2nc(C)cc(C)n2n1	5	7	10
CCOC(=O)CC(NC(=O)CCc1c(C)nc2c(c1C)c(=O)n(C)c(=O)n2C)c1ccc(C)cc1 (stereo not drawn)	4	31*	14
Cc1ccc2c(c1)C(=O)NC1(CCN(C(=O)Cc3ccccc3)CC1)N2C	3	8	-1
CCNc1nc2c(c(=O)[nH]c(=O)n2C)n1CC(O)COc1cccc(C)c1 (stereo not drawn)	-3	21	9
CC(=O)Nc1ccc(C(=O)NCc2cnn3ccccc23)cc1	15	7	12
CNC(=O)C1CN(C)CCN(C(=O)c2cc3nc(C)cc(C)n3n2)C1 (stereo not drawn)	-27	15	0
Cc1cccc2sc(NC(=O)Cc3c[nH]c4ccccc34)nc12	19	-22	-6
COc1cccc(OCCCn2c(C(C)NC(=O)c3ccco3)nc3ccccc32)c1 (stereo not drawn)	-6	-8	51*
C=CCN1CC(=O)N2C(CCc3ccccc3)c3[nH]c4ccccc4c3C[C@@H]2C1=O (stereo partly drawn)	10	30	.
Cc1ccn(CCC(=O)NC2CC3(CCOCC3)Oc3ccccc32)n1 (stereo not drawn)	-8	3	-2
COc1ccc(S(=O)(=O)N2CCN(C34CC5CC(CC(C5)C3)C4)CC2)cc1OC	-8	8	-1
O=C(NC1=NCCS1)c1cnn(Cc2ccccc2)c1	-7	0	2
COc1cccc(C2CC(=O)Nc3nc(-c4ccccc4)[nH]c(=O)c32)c1 (stereo not drawn)	-5	5	7
O=c1c2cc(Br)ccc2ncn1Cc1csc(-c2ccc(Cl)cc2)n1	-29	-121	-30
COc1cc2c(cc1OC)-c1cc(N3CCC(C)CC3)nc(=O)n1CC2	8	12	-7
O=C(CCc1c[nH]c2ccccc12)N1CCN(C(=O)c2ccncc2)CC1	-3	4	-2
COC1=C(OC)C(=O)[C@H](C)[C@@H](C)C1=O	-5	1	19
COc1ccc(CCC(=O)Nc2ccc3c(c2)Sc2ncccc2C(=O)N3C)cc1	55*	-70	-8
Cc1cc(C)nc(N2CCC(S(=O)(=O)c3ccc(-c4ccco4)cc3)CC2)n1	-15	-60	3
CCN(C(=O)c1cccc(Cn2ccnc2C)c1)[C@H]1C[C@@H](c2ccccc2)OC2(CCNCC2)C1	3	11	1
COc1ccccc1Cc1nc(-c2cn(-c3cccc(F)c3)nn2)no1	20	34*	13
O=C(COc1ccccc1C(=O)Nc1ccccc1)Nc1ccc2[nH]c(=O)[nH]c2c1	0	-27	38*
SMILES	USP28 inh	USP30 inh	USP17 block
O=C(COC(=O)c1ccc2[nH]c3c(c2c1)CCCC3)Nc1ccccc1-c1ccccc1	-3	-53	.
Cc1ccccc1-c1cc(C(=O)NCCN2CCOCC2)c2cccc(Cl)c2n1	-19	-29	-19
O=C(Nc1ccc2c(c1)OCCO2)C1CCN(C(=O)c2ccccc2)CC1	76*	21	13
CC(=O)c1ccc(N2CCN(S(=O)(=O)c3cc4c(cc3C)NC(=O)CO4)CC2)cc1	32*	-21	15
COc1ccc(C)cc1NC(=O)CC1=NS(=O)(=O)c2ccccc2N1	1	-161	-15
CN(C)c1cccc(-c2nnc(SCC(=O)Nc3ccc(F)cc3)n2-c2ccccc2)c1	-8	-15	14
O=C(COC(=O)C(Cc1c[nH]c2ccccc12)NC(=O)c1ccccc1Cl)Nc1cc(F)ccc1F (stereo not drawn)	22	16	32*
COc1ccc(C(=O)N/C(=C/c2cccnc2)C(=O)Nc2ccc(F)cc2)cc1OC	-5	-15	-3
CN(Cc1nc2ccccc2n1CCCOc1ccccc1)C(=O)c1ccco1	1	2	1
CC1=C(c2ccccc2)S(=O)(=O)N(CC(=O)Nc2ccccc2C)C1=O	14	13	10
O=C1CC(c2ccccc2)S(=O)(=O)c2ccccc2N1Cc1ccccc1F (stereo not drawn)	8	29	39*
Brc1ccc(Sc2cnns2)cc1	38*	28	18
CCc1cccc(NC(=O)c2nc3ccccc3n(C)c2=O)c1	48*	86*	58*
